Results on 2 molecules are retold here after PubChem BioAssay AID1245 (Sanford-Burnham Center for Chemical Genomics, 2008).

The assay is described as follows: displacers of FITC-Puma-BH3 from Bcl-B – biochemical, fluorescence polarization, Puma-BH3 peptide, counter-screen for TR3-derived Bcl-B inhibitor project, dose response (AID 1245). Particulars: Bcl-B/FITC-Puma-BH3 fluorescence polarization binding.

A number with no mark means an inactive call. Active and inactive are the calls of the source. How the calls were made is not given here. Some results are limits rather than exact numbers.

The term EC50 denotes the concentration giving half of the maximal effect. With `Cc1cc(C)nc(/N=C(/N)Nc2cccc(N)c2)n1`, the EC50 is over 25 µM.

As to `Cc1ccc(C)n1-c1ccc(Br)cc1C(=O)O`, the EC50 was 1 µM (active).
